The values that follow come from PubChem BioAssay (NCATS).

Inconclusive results are not listed. Entries that show only a call come without a potency. Calls of active or inactive are those of the source. Calls come from the whole dose curve; as a rule, active = well fitted cell-killing curve with a large enough effect; inconclusive = small, poorly fitted or top-dose-only effect; inactive = no such curve, though single readings can be large or run the other way.
Potency is the fitted concentration of half-maximal effect.

The nature of this test: qHTS of pediatric cancer cell lines to identify multiple opportunities for drug repurposing: Primary screen for OHS-50 cells (AID 1347103). Note: nearly all actives have a fitted effect of over 40% in size. Particulars: OHS-50 osteosarcoma viability, CellTiter-Glo luminescence, 48 h; series mostly up to 57.3 µM. From the text: Drug repurposing or repositioning has been offered as a strategy for drug development in oncology programs. This approach has special potential for childhood cancers and other rare or orphan diseases, where the expected return on new drug development has been a disincentive to pharmaceuticals.
In this project we exploit the poly-pharmacology of drugs to discover new indications via phenotypic screening of a panel of 19 well-characterized cell lines derived from solid tumors seen in children and adolescents. The goal is to identify approved drugs with previously unrecognized anticancer properties that has the potential to reveal new mechanisms and biological processes involved in carcinogenesis or drug resistance. We employed a titration-based paradigm (quantitative high-throughput screening or qHTS), where all compounds were tested at multiple concentrations for their effect on cell viability. Concentration-response curves (CRCs) were derived directly from the primary screen, and both potency and efficacy values were used to identify compounds with robust bioactivity profiles. We screened the NIH Chemical Genomics Center (NCGC) Pharmaceutical Collection (NPC) and Mechanism Interrogation Plate (MIPE) small molecule collections of approved and investigational compounds against these cell lines; and measured metabolically active cells after 48 hours of compound treatment as a proxy for cell viability.
Assay Submitter: Nathalia J. Martinez, National Center for Advancing Translational Sciences, National Institutes of Health, Rockville, MD, USA; email: natalia.martinez@nih.gov
[1] Shen, M et al. Quantitative high-throughput phenotypic screening of pediatric cancer cell lines identifies multiple opportunities for drug repurposing. Oncotarget 2017 Dec 19;9(4):4758-4772. PMID 29435139.
The cells were obtained from University of North Carolina (UNC), Pediatric Preclinical Testing Program (PPT), and Coriell Institute (CI).
qHTS cell viability assay:
Cells were assayed in growth media at a density of 500-1,000 cells/well. Five microliters of cells were dispensed into 1,536-well, white, solid-bottom, TC-treated plates (Greiner Bio One) using a multidrop dispenser and incubated at 37 degrees C, 5% CO2, under a humidified atmosphere for 5 hours. Twenty-three nanoliters of compounds and controls (neutral control DMSO or positive control bortezomib at final concentration of 2.3 µM) were subsequently transferred by Kalypsys pintool. For primary screens, the MIPE collection was tested at 11-point dilutions (final concentrations range from 0.78 nM to 46 µM) and the NPC collection at 8-point dilutions (final concentrations range from 0.59 nM to 46 µM). Compounds tested in follow-up screens were assayed at 11-point dilutions. Cells were incubated for 48 hours, followed by addition of 3 µL of CellTiter-Glo (Promega). After a 15 min incubation at room temperature, samples were analyzed for luminescence intensity using a ViewLux High-throughput CCD imager equipped with clear filters.
On the technique in general: Quantitative high-throughput screening tests each substance at several concentrations.
With `O=C1Cc2cc(Cl)ccc2N1`, the Potency result was “inactive”. As for `COC(=O)C1=C(C)NC(C)=C(C(=O)OCCc2ccc(N3CCN(C(c4ccccc4)c4ccccc4)CC3)cc2)C1c1cccc([N+](=O)[O-])c1` (stereo not given), the entry is “inactive”. As for `CCOc1ncc(F)c(=O)[nH]1`, the entry is “inactive”; as for `O=C(O)CCCC[C@@H]1SC[C@@H]2NC(=O)N[C@@H]21`, “inactive”; as for `Cc1ccc(C(C)OC(=O)C2(C)CCC(C(=O)O)C2(C)C)cc1` (stereo not given), “inactive”. As for `Cc1ccc2c(Cl)cc(Cl)c(O)c2n1`, the entry is “inactive”; as for `O=C1NCCN1CCN1CCC(c2cn(-c3ccc(F)cc3)c3ccc(Cl)cc23)CC1`, 11 µM (active). With `CCCCC(CC)CNC(=O)CC(C)OC(=O)CCC(=O)O` (stereo not given), the Potency entry is “inactive”. Take `O=C(O)Cn1c(=O)n(Cc2ccc(Br)cc2F)c(=O)c2ccc(Cl)cc21`: the Potency entry was “inactive”. On to `CC1(C)O[C@@H]2C[C@H]3[C@@H]4CCC5=CC(=O)C=C[C@]5(C)[C@@]4(F)[C@@H](O)C[C@]3(C)[C@]2(C(=O)CO)O1`, for which the Potency result was “inactive”. In the case of `CCC(=O)O[C@]1(C(=O)COC)[C@@H](C)C[C@H]2[C@@H]3CCC4=CC(=O)C=C[C@]4(C)C3(F)[C@@H](O)C[C@@]21C` (stereo not given in full), the Potency entry is “inactive”.

For the compound `COc1ccc(-n2nc(CCC(=O)N(C)O)cc2-c2ccc(Cl)cc2)cc1`, the Potency was 19.5 µM (active).

`O=C(Nc1ccc(Cl)cc1)Nc1ccc(Cl)c(Cl)c1`: the Potency is 24.6 µM (active). Then `CCCCCN(CCCOC)C(=O)C(CCC(=O)O)NC(=O)c1ccc(Cl)c(Cl)c1` (stereo not given), with “inactive”; and `CC(C)(C)C1CCC(CC2=C(O)c3ccccc3C(=O)C2=O)CC1` (stereo not given), with 3.89 µM (active). Then `C[C@@H](O[C@H]1OCCN(Cc2n[nH]c(=O)[nH]2)[C@H]1c1ccc(F)cc1)c1cc(C(F)(F)F)cc(C(F)(F)F)c1`, with 27.6 µM (active); and `CN1CCN(N)CC1`, with “inactive”; and `CC(C)C(=O)Nc1cccc(C(F)(F)F)c1`, with “inactive”. As for `Oc1ccccc1`, the entry is “inactive”; as for `OC1(c2ccc(Cl)cc2)CCNCC1`, “inactive”; as for `O=c1[nH]sc2cc(Cl)ccc12`, 13.8 µM (active). Turning to `O=C(NO)c1ccccc1`, the Potency entry was “inactive”. For the compound `CCCCCCCCCCCCCCCC[N+](C)(C)Cc1ccccc1`, the Potency is 11 µM (active). Then `C1N2CN3CN1CN(C2)C3`, with “inactive”; and `NS(=O)(=O)c1ccc(N2CCCCS2(=O)=O)cc1`, with “inactive”. Then `Nc1ccc(C(=O)N2CC3CC(CN(Cc4ccccc4)C3)C2)cc1`, with “inactive”; and `N#Cc1cc(NC(=O)C(=O)O)c(Cl)c(NC(=O)C(=O)O)c1`, with “inactive”. Then `CC(C)(C)C(=O)OCOC(=O)C1N2C(=O)CC2S(=O)(=O)C1(C)C` (stereo not given), with “inactive”. With `CCOC(=O)C(=O)c1csc(NC=O)n1`, the Potency result was “inactive”.

In the case of `CC(C)(C)NCC(O)COc1ccccc1OCC1CCCO1` (stereo not given), the Potency entry is “inactive”. Turning to `COc1ccc(OC(=O)N(CC(=O)O)Cc2ccc(OCCc3nc(-c4ccccc4)oc3C)cc2)cc1`, the Potency entry was “inactive”.

Consider `CCN1CCCC1CN` (stereo not given), for which the Potency entry was “inactive”. Then `COc1ccc2cc(C=O)ccc2c1`, with “inactive”; and `Nc1ncnc2nc[nH]c12`, with “inactive”; and `Cc1cc(=O)oc2cc(O[C@@H]3SC[C@@H](O)[C@H](O)[C@H]3O)ccc12`, with “inactive”.

Turning to `CCOC(=O)C(=O)CCc1ccccc1`, the Potency result was “inactive”.

`O=C(Nc1ccc(Cl)cc1)Nc1ccc(Cl)c(C(F)(F)F)c1`: the Potency is 5.5 µM (active). Then `Nc1ccc(O)cc1`, with “inactive”; and `O=C(O)C(=O)Nc1cccc(-c2nn[nH]n2)c1`, with “inactive”. As for `COc1cc2nc(Cl)nc(N)c2cc1OC`, the entry is “inactive”.
